Data on 1 compound can be found in ChEMBL document CHEMBL1961873, “Compounds: GSK PKIS; Assays: Nanosyn kinase panel” (2012).

For test [1], the target named is Sphingosine kinase 1 (Homo sapiens) (UniProt Q9NYA1). As to conditions: at 1 µM.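 Further: mean SPHK1 inhibition value reported from the GSK PKIS kinase panel screen.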
Test [2] deals with T1, Sphingosine kinase 2 (Homo sapiens) (UniProt Q9NRA0).
T1 sequence (whole entry): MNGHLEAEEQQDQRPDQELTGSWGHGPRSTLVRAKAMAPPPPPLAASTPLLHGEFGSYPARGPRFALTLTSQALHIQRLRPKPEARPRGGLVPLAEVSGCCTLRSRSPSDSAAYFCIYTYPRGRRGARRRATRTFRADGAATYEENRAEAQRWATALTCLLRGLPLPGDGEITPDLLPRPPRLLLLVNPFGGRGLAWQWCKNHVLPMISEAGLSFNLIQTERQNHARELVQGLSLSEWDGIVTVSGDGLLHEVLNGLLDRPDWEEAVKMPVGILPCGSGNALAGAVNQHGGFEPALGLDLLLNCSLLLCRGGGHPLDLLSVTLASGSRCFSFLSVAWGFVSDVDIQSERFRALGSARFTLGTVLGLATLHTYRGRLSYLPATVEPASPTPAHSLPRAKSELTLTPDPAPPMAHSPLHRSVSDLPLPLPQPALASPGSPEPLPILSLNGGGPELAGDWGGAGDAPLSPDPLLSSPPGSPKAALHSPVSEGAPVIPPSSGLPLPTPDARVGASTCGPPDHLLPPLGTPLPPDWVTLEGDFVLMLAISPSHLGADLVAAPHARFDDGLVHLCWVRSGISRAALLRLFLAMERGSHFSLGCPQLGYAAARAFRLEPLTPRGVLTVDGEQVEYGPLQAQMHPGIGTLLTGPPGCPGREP
The following applies: at 0.1 µM.

The target of test [3] is T1, Sphingosine kinase 2 (Homo sapiens). The following applies: at 1 µM.
Test [4] deals with Casein kinase II subunit alpha (Homo sapiens) (UniProt P68400). The following applies: at 0.1 µM.
Test [5] shares this target. As to conditions: at 1 µM.
Test [6] has as its target T2, Inhibitor of nuclear factor kappa-B kinase subunit alpha (Homo sapiens) (UniProt O15111).
T2 sequence (whole entry): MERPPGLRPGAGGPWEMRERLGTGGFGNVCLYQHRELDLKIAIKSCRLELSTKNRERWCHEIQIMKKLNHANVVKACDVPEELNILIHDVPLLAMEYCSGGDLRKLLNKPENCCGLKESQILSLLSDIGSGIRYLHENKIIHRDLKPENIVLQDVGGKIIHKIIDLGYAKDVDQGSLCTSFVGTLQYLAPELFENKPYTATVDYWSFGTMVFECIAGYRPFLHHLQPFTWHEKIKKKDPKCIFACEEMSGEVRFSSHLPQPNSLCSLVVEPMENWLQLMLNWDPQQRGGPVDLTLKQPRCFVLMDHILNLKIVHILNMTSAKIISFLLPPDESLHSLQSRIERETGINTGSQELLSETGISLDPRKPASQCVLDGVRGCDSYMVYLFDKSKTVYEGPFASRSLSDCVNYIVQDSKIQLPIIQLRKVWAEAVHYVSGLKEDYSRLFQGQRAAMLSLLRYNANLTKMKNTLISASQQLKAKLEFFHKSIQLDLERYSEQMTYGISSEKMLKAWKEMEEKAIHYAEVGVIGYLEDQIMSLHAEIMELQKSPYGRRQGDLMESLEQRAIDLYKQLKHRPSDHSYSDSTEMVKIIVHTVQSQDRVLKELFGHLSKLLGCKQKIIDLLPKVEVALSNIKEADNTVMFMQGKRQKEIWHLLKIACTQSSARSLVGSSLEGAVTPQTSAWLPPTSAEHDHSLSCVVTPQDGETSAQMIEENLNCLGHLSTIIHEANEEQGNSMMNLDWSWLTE
The following applies: at 0.1 µM.

The target in test [7] is T2, Inhibitor of nuclear factor kappa-B kinase subunit alpha (Homo sapiens). The following applies: at 1 µM.
Test [8] concerns the target T3, Inhibitor of nuclear factor kappa-B kinase subunit beta (Homo sapiens) (UniProt O14920).
T3 sequence (whole entry): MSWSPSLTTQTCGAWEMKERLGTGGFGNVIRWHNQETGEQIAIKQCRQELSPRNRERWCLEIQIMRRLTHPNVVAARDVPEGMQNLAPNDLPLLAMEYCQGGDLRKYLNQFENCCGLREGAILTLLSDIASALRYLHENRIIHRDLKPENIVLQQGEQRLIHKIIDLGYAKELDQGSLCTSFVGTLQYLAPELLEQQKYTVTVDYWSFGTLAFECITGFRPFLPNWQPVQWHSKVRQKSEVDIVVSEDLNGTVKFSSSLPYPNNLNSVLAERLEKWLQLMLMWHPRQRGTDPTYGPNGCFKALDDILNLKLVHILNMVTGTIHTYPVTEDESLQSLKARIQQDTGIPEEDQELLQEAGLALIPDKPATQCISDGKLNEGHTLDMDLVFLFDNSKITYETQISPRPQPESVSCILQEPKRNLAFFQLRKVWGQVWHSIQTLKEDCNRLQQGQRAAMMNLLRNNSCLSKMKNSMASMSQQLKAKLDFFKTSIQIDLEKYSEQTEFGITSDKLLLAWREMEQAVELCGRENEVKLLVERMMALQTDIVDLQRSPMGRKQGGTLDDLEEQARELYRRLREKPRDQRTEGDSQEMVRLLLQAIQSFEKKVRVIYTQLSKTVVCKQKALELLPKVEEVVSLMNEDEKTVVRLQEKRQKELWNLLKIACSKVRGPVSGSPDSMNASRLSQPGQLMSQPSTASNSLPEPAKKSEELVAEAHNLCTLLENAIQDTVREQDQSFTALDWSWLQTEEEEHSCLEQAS
The following applies: at 0.1 µM.

The target in test [9] is T3, Inhibitor of nuclear factor kappa-B kinase subunit beta (Homo sapiens). The following applies: at 1 µM.
The target of test [10] is T4, Inhibitor of nuclear factor kappa-B kinase subunit epsilon (Homo sapiens) (UniProt Q14164).
T4 sequence (whole entry): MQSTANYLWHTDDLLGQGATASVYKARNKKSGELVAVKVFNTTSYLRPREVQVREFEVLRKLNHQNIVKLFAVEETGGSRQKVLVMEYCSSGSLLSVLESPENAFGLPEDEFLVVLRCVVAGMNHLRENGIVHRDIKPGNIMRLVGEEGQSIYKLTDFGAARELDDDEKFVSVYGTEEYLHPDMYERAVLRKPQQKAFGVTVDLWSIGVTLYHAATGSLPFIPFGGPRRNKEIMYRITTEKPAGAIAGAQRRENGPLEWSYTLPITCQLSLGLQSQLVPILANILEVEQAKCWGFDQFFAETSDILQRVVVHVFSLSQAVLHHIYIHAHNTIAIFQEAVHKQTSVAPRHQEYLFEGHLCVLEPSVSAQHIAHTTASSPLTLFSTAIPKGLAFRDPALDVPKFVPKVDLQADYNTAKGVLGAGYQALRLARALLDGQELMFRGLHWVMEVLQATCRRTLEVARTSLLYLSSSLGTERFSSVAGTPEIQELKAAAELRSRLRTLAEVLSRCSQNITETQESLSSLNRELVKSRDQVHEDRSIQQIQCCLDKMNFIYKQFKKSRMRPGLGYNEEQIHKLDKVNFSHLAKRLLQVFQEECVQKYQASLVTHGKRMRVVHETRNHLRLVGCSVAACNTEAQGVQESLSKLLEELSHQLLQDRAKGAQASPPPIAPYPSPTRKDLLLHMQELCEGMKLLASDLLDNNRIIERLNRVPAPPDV
The following applies: at 0.1 µM.

The target in test [11] is T4, Inhibitor of nuclear factor kappa-B kinase subunit epsilon (Homo sapiens). As to conditions: at 1 µM.
For test [12], the target named is T5, Serine/threonine-protein kinase Nek1 (Homo sapiens) (UniProt Q96PY6).
T5 sequence (whole entry): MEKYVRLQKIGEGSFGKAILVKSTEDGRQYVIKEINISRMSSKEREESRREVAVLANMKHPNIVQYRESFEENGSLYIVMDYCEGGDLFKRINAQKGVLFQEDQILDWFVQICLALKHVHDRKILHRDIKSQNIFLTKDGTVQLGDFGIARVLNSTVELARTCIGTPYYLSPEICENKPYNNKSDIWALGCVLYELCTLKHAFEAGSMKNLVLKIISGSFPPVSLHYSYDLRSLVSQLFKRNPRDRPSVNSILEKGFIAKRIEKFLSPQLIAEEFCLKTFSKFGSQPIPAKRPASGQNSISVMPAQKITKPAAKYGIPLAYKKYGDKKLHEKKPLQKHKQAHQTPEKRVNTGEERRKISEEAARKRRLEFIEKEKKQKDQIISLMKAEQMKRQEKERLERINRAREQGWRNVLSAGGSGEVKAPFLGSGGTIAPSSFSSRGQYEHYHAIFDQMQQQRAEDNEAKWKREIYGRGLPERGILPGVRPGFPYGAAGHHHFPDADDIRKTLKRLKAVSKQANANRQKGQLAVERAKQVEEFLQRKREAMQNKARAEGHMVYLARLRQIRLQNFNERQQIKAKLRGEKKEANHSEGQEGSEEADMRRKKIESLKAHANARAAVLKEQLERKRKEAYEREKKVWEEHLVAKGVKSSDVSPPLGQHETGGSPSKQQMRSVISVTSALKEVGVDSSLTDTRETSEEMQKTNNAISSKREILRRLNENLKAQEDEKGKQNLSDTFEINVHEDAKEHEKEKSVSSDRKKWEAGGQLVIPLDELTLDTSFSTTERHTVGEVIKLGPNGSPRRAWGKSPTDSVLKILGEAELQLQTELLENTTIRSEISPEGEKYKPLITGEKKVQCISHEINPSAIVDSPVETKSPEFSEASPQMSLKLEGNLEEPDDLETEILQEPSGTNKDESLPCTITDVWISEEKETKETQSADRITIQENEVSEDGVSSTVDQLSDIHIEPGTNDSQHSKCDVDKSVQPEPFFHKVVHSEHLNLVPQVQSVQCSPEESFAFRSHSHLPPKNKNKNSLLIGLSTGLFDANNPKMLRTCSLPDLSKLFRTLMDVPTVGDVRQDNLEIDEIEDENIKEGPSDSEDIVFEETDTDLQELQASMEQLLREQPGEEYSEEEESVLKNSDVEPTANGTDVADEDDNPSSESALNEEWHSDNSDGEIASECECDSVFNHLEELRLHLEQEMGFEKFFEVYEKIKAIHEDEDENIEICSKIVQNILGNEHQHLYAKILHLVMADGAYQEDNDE
The following applies: at 0.1 µM.

Test [13] concerns the target T5, Serine/threonine-protein kinase Nek1 (Homo sapiens). As to conditions: at 1 µM.
Test [14] deals with T6, Serine/threonine-protein kinase Nek2 (Homo sapiens) (UniProt P51955).
T6 sequence (whole entry): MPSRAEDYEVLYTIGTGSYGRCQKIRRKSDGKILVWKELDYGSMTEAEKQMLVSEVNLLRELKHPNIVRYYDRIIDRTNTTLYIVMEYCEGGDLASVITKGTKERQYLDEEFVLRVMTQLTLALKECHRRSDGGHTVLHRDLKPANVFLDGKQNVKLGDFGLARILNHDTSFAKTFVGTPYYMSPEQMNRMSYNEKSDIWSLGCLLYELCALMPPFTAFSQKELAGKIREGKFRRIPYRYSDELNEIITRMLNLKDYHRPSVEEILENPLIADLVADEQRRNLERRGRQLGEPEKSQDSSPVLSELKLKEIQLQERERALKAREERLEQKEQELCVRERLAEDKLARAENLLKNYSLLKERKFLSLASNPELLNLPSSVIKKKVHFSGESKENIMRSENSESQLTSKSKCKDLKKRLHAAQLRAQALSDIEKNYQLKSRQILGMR
As to conditions: at 0.1 µM.

For test [15], the target named is T6, Serine/threonine-protein kinase Nek2 (Homo sapiens). As to conditions: at 1 µM.
The target in test [16] is Serine/threonine-protein kinase Nek6 (Homo sapiens) (UniProt Q9HC98). As to conditions: at 0.1 µM.
Test [17] shares this target. The following applies: at 1 µM.
Test [18] addresses Serine/threonine-protein kinase Nek7 (Homo sapiens) (UniProt Q8TDX7). The following applies: at 0.1 µM.
The target is the same in test [19]. As to conditions: at 1 µM.
The target of test [20] is T7, Serine/threonine-protein kinase Nek9 (Homo sapiens) (UniProt Q8TD19).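 Further: reported value is the mean percent inhibition of NEK9.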
T7 sequence (whole entry): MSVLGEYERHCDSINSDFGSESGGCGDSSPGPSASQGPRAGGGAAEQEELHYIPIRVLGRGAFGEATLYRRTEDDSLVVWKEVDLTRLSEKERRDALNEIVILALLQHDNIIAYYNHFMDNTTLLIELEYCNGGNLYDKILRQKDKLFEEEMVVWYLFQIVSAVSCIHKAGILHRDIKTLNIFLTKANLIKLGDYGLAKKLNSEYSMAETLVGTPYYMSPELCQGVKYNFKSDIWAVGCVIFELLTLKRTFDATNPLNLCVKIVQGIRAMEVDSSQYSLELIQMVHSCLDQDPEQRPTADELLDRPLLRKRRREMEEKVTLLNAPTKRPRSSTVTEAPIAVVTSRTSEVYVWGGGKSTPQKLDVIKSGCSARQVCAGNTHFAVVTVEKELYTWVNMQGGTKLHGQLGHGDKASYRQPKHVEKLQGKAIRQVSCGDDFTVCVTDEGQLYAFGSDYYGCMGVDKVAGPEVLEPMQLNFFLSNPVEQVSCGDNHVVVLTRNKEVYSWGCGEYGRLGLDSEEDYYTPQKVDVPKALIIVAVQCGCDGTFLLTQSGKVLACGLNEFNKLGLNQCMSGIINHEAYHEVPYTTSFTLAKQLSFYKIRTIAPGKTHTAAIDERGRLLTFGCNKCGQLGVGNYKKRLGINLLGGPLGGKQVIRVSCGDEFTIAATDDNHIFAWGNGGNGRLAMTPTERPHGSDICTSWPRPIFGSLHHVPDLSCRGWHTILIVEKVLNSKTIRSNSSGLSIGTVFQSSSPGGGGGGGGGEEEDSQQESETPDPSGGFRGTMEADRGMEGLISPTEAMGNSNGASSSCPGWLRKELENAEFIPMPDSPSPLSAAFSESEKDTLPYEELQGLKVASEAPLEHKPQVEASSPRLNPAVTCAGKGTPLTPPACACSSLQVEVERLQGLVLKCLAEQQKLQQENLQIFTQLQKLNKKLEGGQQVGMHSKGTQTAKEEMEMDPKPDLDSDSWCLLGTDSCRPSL
The following applies: at 0.1 µM.

Sequence of Serine/threonine-protein kinase Nek6 (Homo sapiens) (Q9HC98 whole entry): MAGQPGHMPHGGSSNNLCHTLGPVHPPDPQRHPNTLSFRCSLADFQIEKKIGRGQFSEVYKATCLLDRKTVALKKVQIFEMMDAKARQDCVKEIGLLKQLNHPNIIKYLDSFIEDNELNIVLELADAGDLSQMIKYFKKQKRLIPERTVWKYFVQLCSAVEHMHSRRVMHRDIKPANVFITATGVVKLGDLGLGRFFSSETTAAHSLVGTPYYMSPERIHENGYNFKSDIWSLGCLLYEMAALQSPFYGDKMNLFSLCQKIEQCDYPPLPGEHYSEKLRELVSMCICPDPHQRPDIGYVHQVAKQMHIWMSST
Sequence of Casein kinase II subunit alpha (Homo sapiens) (P68400 whole entry, looked up): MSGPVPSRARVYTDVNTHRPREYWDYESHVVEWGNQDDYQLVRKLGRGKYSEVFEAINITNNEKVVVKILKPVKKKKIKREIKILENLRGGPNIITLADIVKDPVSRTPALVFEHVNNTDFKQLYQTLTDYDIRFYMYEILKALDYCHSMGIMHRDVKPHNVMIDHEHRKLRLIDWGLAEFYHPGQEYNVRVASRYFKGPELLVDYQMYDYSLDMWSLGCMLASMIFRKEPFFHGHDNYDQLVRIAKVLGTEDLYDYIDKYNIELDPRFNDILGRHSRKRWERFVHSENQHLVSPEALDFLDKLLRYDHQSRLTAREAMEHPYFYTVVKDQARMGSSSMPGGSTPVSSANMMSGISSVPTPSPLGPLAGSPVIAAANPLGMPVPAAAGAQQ
Sequence of Serine/threonine-protein kinase Nek7 (Homo sapiens) (Q8TDX7 whole entry, looked up): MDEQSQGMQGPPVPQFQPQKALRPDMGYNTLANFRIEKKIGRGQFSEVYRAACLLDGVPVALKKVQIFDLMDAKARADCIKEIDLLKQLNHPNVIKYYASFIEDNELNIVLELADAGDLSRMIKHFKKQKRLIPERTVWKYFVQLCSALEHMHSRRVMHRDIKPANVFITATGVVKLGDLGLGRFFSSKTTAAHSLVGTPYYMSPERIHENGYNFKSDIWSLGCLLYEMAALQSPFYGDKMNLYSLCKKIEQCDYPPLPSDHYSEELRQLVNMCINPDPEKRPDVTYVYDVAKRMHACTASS
Sequence of Sphingosine kinase 1 (Homo sapiens) (Q9NYA1 whole entry): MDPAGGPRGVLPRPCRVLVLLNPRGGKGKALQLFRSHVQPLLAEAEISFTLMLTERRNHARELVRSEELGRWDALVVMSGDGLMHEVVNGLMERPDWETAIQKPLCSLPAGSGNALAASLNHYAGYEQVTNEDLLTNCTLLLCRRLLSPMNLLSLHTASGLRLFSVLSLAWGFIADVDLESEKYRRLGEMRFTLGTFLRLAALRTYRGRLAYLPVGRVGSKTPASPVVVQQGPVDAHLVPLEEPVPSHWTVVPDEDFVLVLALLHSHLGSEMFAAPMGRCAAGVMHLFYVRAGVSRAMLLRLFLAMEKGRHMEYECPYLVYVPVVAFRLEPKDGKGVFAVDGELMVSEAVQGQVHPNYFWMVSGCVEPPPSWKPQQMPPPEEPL

For the compound `Fc1cccc(COc2ccc(Nc3ncnc4sc(-c5ccco5)cc34)cc2Cl)c1`, the inhibition (in general, the drop in the measured response relative to a control, in per cent) in [1] is -6.23%; in test [2], -2.56%; in test [3], -0.56%; in test [4], 8.17%; in test [5], 3.13%; in test [6] it was 8.13%. Also, the inhibition in [7] was 10.1%; in test [8] it was 5.86%; in test [9], 6.49%; in test [10] it was 6.22%; in test [11], 4.97%; in test [12] it was 1.98%. Further, the inhibition in test [13] turned out to be 3.24%; in test [14] it was 3.69%; in test [15] it was 5.99%; in [16], 1.71%; in test [17], 2.07%; in test [18], 2.72%. Further, the inhibition in test [19] worked out at 4.26%; in test [20], 10.3%.
